Test results taken from PubChem BioAssay AID1117293 (Broad Institute, 2014).
Results with a measured potency or affinity are listed apart. Inconclusive results are not listed. A number with no mark means an inactive call.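 How the source made its calls: active means cytotoxic in every repeat run, with fitted half-maximal concentration at most twice the top tested dose; inconclusive means runs disagree, or flat partial drop, or poor curve fit; inactive means inactive in every run.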

assay: embryonic kidney cell viability loss – CellTiter-Glo luminescence, dry powder, set 20, cytotoxicity control, dose response (AID 1117293); details: HEK293T viability, CellTiter-Glo ATP luminescence, 72 h; series mostly up to 26 µM; activity change, negative = cytotoxicity: at the top concentration

Going from `COc1ccc(C(=O)Nc2cc(C(F)(F)F)ccc2N2CCCCC2)cc1S(=O)(=O)O` to `COc1ccc(S(=O)(=O)Nc2cc(C(F)(F)F)ccc2N2CCCCC2)cc1`, the “activity change, negative = cytotoxicity” value falls from -0.693% to -15.2%.

Going from `CC(=O)N1CCN(C(=O)C2(NC(=O)NC(C)(C)C)CCCCC2)CC1` to `CC(=O)N1CCN(C(=O)C2(NC(=O)Nc3cccc(C(F)(F)F)c3)CCCCC2)CC1`, the “activity change, negative = cytotoxicity” value rises from -21.7% to -5.58%.

Compared with `Cc1ccccc1S(=O)(=O)Nc1cc(C(F)(F)F)ccc1N1CCCCC1`, `CC(=O)N1CCN(C(=O)C(C)(C)NC(=O)Nc2ccc(C)cc2)CC1` is lower in “activity change, negative = cytotoxicity” value: -7.06% for the first, -10.8% for the second.

Compared with `CC(=O)N1CCN(C(=O)C2(NC(=O)Nc3ccc(C)cc3)CC2)CC1`, `CC(=O)N1CCN(C(=O)C2(NC(=O)Nc3ccc(F)cc3)CCCC2)CC1` is higher in “activity change, negative = cytotoxicity” value: -6.62% for the first, -2.16% for the second.
